We go through 40 compounds from PubChem BioAssay (Tox21).

Each structure is given as a SMILES string. Records with an inconclusive call do not appear. Where a call stands in place of a potency, no number is given. Values without a mark were called inactive. Calls of active or inactive are those of the source. The call rests on the fitted dose curve; in most records, active means well fitted activation curve with a large enough effect in the repeat runs; inconclusive means weak or mixed curves; inactive means no such curve, though single readings can be large or run the other way.
Potency means the concentration at half of the fitted maximal effect.

Chain of Nuclear receptor subfamily 1 group I member 2 (Homo sapiens) (O75469 whole entry, looked up): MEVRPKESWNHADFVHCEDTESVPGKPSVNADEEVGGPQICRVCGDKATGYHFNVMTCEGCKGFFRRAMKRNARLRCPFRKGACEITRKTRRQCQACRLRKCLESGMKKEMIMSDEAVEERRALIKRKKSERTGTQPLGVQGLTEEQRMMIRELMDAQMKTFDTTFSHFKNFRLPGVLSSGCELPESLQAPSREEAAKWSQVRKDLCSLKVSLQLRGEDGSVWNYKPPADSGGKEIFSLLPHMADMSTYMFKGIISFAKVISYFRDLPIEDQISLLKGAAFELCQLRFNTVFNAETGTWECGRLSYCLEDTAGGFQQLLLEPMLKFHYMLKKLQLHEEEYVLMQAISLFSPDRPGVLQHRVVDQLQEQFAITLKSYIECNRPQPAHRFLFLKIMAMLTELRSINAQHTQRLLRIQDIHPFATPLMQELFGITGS

The experiment has as its target Nuclear receptor subfamily 1 group I member 2 (Homo sapiens) (UniProt O75469). Briefly: Human pregnane X receptor (PXR) small molecule agonists, qHTS assay (AID 1346982). Further: nearly all actives have a fitted effect of over 35% in size. Particulars: PXR-Luc HepG2, CYP3A4 luciferase reporter, 24 h; series mostly up to 92.4 µM. The source says: National Center for Advancing Translational Sciences [NCATS]
NIH Chemical Genomics Center [NCGC]
U.S. Environmental Protection Agency [EPA]
National Institutes of Environmental Health Sciences [NIEHS]
National Toxicology Program [NTP]
The human pregnane X receptor (hPXR) regulates the expression of several drug metabolizing enzymes and induction of these proteins is a major mechanism for developing drug resistance in cancer. One such key enzyme catalyzing the drug metabolism is cytochrome P450 3A4 (CYP3A4). Changes in CYP3A4 expression affect drug metabolism, thereby reducing the therapeutic efficacy and altering toxicological response to a drug and which finally causes adverse drug interaction. To screen Tox21 libraries for compounds that activate hPXR-mediated CYP3A4 gene expression, PXR-Luc HepG2 cells were used.
PXR-Luc HepG2 cells were dispensed at 2,000 per well in 5uL of assay medium containing 5% charcoal-stripped FBS into white solid bottom 1536-well plates (Corning Life Sciences, Corning, NY) using a Multidrop Combi (Thermo Scientific, Waltham, MA) dispenser. The assay plates were incubated at 37 C and 5% CO2 for 5hr, and then 23nL of compounds dissolved in DMSO and positive control were transferred using a Pintool station (Wako, San Diego, CA). The assay plates were incubated at 37C and 5% CO2 for 24hr. For luciferase read, 4uL of ONE-Glo reagent (Promega Corporation, Madison, WI) was added to each well of the assay plates using Flying Reagent Dispenser (FRD, Aurora Discovery, San Diego, CA) and incubated the assay plates at room temperature for 30min. The luminescence signal was quantified using a ViewLux plate reader (Perkin Elmer, Shelton, CT).
In the case of `CCCCCCCCOS(=O)(=O)O`, the Potency result was “inactive”. On the same count and under the same terms, next, `CC(C)CCCCOC(=O)c1ccccc1C(=O)OCCCCC(C)C`: “inactive”; `CC(=O)Nc1ccc(S(=O)(=O)Cl)cc1`: “inactive”. Same read-out and setting: next, `CC(=O)NCc1c(I)c(NC(C)=O)c(I)c(C(=O)O)c1I`: “inactive”; `Oc1ccccc1-c1nnco1`: “inactive”; `COc1nccnc1NS(=O)(=O)c1ccc(N)cc1`: “inactive”. In the case of `CN(CCOc1ccc(NS(C)(=O)=O)cc1)CCc1ccc(NS(C)(=O)=O)cc1`, the Potency entry was “inactive”. Still for that read-out and setting: next, `Cc1ccccc1N=O`: “inactive”. On the same count and under the same terms, next, `O=C1c2cccc3c2[C@H](CCC3)CN1[C@@H]1CN2CCC1CC2`: “inactive”; `CC(=O)OC(C)OC(=O)C(C)c1ccc(-c2ccccc2)c(F)c1` (stereo not given): “inactive”. Still for that read-out and setting: next, `CCN1CCc2nc(N)oc2CC1`: “inactive”; `CCCOC(=O)C(C)O` (stereo not given): “inactive”.

Turning to `CCOc1cc([N+](=O)[O-])c(OCC)cc1N1CCOCC1`, the Potency was 30.6 µM (active). On the same count and under the same terms, the entry for `COC(=O)CCCCCCCC(=O)OC` is “inactive”; for `On1nnc2ccccc21` it is “inactive”.

As to `CCC(CC)CO`, the Potency entry is “inactive”. On the same count and under the same terms, the figure for `CC(=O)c1ccc2c(c1)Cc1ccccc1-2` is 54.5 µM (active); for `CC(C)CCCC(C)(C)O` it is “inactive”; for `Cc1ccc(C=O)cc1C` it is “inactive”. Still for that read-out and setting: the figure for `O=C(OCC(O)CO)c1ccccc1Nc1ccnc2c(C(F)(F)F)cccc12` (stereo not given) is 26.6 µM (active); for `CC1COc2ccccc2N1` (stereo not given) it is “inactive”. With `CCCCCCCCCC(C)=O`, the Potency result was “inactive”. Still for that read-out and setting: the entry for `COc1ccc(OC)c(Cl)c1` is “inactive”; for `N[C@@H](CCC(=O)Nc1ccc([N+](=O)[O-])cc1)C(=O)O` it is “inactive”. Same read-out and setting: the entry for `CCOCCOCCOCC` is “inactive”; for `C=C(C)C(=O)OCC(C)(C)COC(=O)C(=C)C` it is “inactive”; for `CCCCCCCCCCl` it is “inactive”. Consider `Nc1ccc(S(=O)(=O)Nc2ccc(Cl)nn2)cc1`, for which the Potency entry was “inactive”.

For `O=C(NCCN1CCOCC1)c1ccc(Cl)cc1`, the Potency result is “inactive”. The same measure, in the same setting: next, `C=C(C)C(=O)OCCN(CC)CC`: “inactive”. On the same count and under the same terms, the entry for `CCCCC(CC)COCCO` (stereo not given) is “inactive”; for `CCCCCCN` it is “inactive”; for `CC(C)=CCOC(=O)c1ccccc1` it is “inactive”. Same read-out and setting: the entry for `CCOC(=O)c1ncn2c1CN(C)C(=O)c1cc(F)ccc1-2` is “inactive”; for `CN(C)c1ccc(C=O)cc1` it is “inactive”. With `C[C@@H]1O[C@@H](O[C@@H]2[C@@H](O)[C@H](OCCc3ccc(O)c(O)c3)O[C@H](CO[C@@H]3O[C@H](CO)[C@@H](O)[C@H](O)[C@H]3O)[C@H]2OC(=O)/C=C/c2ccc(O)c(O)c2)[C@H](O)[C@H](O)[C@H]1O`, the Potency result is “inactive”. On the same count and under the same terms, the entry for `N#Cc1ccc(C(=O)O)cc1` is “inactive”. With `C[Si](C)=O`, the activation was 16.2% [at 8.39 µM]. Take `CCCCN`: the Potency result was “inactive”.

As to `CCCCCCOC(=O)CC`, the Potency result is “inactive”.
